# Measurements published in PubChem BioAssay.
# Activity calls are given as the source filed them.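 The calls were made as follows, unless noted: active = fluorescence slope higher than the sample average by over 3 SD (cut at about -0.22 in these data, passing the limit was not always enough); inactive = the rest.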
# What was measured:
# [1] = inhibitors of TNFa-induced NFkB p65 translocation, primary screen, imaging, HUVEC, MLSMR starter and 10KST1 sets (AID 438;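 active = inhibition above 20% together with a positive visual image hit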;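 also: compound added about 3h40 before a 20 min TNFalpha stimulation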;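 as to inhibition: signal is the nuclear over cytoplasmic p65 intensity ratio per well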); conditions: HUVEC TNFa-induced p65 nuclear translocation; cell count: measured here: nuclei count (cytotoxicity indicator), at 2.08 µM; inhibition: at 2 µM, stronger effect = higher value, 0% TNFa-plus-vehicle, 100% no-TNFa wells
# [2] = reduction of polyQ htt aggregates in cells – imaging, exon1htt(103Q)mCFP cells, high-content imaging, primary screen (AID 483;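 active = visual image review flags a hit and inhibition of aggregation exceeds 20%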;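 also: compound exposure lasted 3 days before fixation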;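 as to nuclei count: percent of the per-plate median nuclei count of sample wells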); conditions: exon1htt(103Q)mCFP cell line, aggregate imaging, at 2 µM; inhibition of aggregation: stronger effect = higher value; nuclei count: measured here: cell count, toxicity
# [3] = endothelial E-selectin expression blockers – imaging, HUVEC, immunofluorescence, MLSMR starter and 10KST1 sets, primary screen (AID 487;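 active = visually confirmed hit in the image check and inhibition above 20%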;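 as to inhibition: signal is fraction of cell area covered by stained E-selectin grains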;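 as to nuclei count: 100% = median nuclei count of all wells on the same plate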); conditions: HUVEC TNFalpha-induced E-selectin immunofluorescence imaging, at 2 µM; inhibition: stronger effect = higher value; nuclei count: measured here: cell number, toxicity
# [4] = target: Voltage-gated potassium channel subunit beta-2 (Rattus norvegicus) (UniProt P62483); test: inhibitors of rat Kvbeta2 reductase activity – biochemical, NADPH fluorescence, primary screen (AID 622); conditions: recombinant KvBeta, 4-cyanobenzaldehyde reduction, at 10 µM, stronger effect = higher value;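 also: slope of raw intensity against log time taken from 70 to 1610 s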
# Chain of Voltage-gated potassium channel subunit beta-2 (Rattus norvegicus) (P62483 whole entry, looked up): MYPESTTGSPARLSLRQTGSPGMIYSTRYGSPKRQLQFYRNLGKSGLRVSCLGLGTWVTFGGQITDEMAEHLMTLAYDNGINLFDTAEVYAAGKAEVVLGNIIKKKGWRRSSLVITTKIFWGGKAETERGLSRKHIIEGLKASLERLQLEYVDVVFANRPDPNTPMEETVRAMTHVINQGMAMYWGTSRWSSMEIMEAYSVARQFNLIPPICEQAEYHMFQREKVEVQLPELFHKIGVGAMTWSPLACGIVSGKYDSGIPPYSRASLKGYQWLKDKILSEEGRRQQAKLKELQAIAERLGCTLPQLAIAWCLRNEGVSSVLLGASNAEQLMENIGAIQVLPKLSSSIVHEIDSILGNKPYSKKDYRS
# [5] = target: Voltage-gated potassium channel subunit beta-2 (Rattus norvegicus) (UniProt P62483); test: enhancers of rat Kvbeta2 NADPH turnover – biochemical, NADPH fluorescence, primary screen (AID 623;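 active = NADPH fluorescence slope more negative than the mean of all samples by about 3 SD, 99.7% confidence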;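 also: fluorescence intensity change per second fitted from 20 to 320 s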); conditions: Recombinant KvBeta, NADPH fluorescence decrease slope, 10 min; at 10 µM; stronger effect = lower value
# [6] = target: Alpha-2C adrenergic receptor (Homo sapiens) (UniProt P18825); test: compounds altering alpha2C-coupled GIRK flux – cell-based, HEK293 alpha2C/GIRK1/2, thallium flux, primary screen (AID 624;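 active = fluorescence slope after compound addition differing from the mean of all screened samples at 99.7% confidence, in either direction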;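 also: slope of fluorescence ratio to pre-addition baseline per second over 15 to 24 s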); conditions: thallium flux BTC fluorescence, at 10 µM, actives lie on both sides
# Chain of Alpha-2C adrenergic receptor (Homo sapiens) (P18825 whole entry, looked up): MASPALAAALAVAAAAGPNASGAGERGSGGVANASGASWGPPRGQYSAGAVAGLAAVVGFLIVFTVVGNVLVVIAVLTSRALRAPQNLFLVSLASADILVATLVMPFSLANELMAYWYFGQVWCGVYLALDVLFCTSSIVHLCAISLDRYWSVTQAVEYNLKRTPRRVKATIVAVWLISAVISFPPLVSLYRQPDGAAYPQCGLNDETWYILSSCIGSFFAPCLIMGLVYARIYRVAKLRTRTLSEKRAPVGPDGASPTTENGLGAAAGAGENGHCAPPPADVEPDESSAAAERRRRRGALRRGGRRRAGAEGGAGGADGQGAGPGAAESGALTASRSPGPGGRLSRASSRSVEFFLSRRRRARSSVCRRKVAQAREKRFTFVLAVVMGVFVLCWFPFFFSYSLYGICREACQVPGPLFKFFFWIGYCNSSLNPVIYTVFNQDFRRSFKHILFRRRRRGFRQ
# [7] = blockers of RIG-like receptor reporter activation – cell-based, Sendai virus stimulus, luciferase, 10K MLSCN set, TLR/RLR signaling modifier project, primary screen (AID 602276;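 active = inhibition at or above 50% at 10 µM; inactive = inhibition below 50%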;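 also: firefly luciferase from ISG56 promoter only with Renilla not read in this screen; 0% = Sendai virus plus DMSO and 100% = medium plus DMSO without virus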); conditions: HEK293 RL24 IRF3 luciferase reporter, at 10 µM, stronger effect = higher value
# [8] = TLR3 IRF3 reporter activation blockers – cell-based, poly I:C stimulus, luciferase, 10K MLSCN set, primary screen (AID 602277;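 active = inhibition of the reporter signal at or above 50%; inactive = inhibition below 50%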); conditions: HEK293-TLR3 RL24 IRF3 luciferase reporter, at 10 µM, stronger effect = higher value
SMILES,cell count [1],inhibition [1],inhibition of aggregation [2],nuclei count [2] [%],inhibition [3],nuclei count [3] [%],fluorescence slope [4],NADPH fluorescence slope [5],slope [6],inhibition [7],inhibition [8]
C=CCn1c(SCC2=C(C(=O)OCC)C(C)NC(=O)N2)nnc1C1CCCCC1 (stereo not drawn),468,6% (inactive),4.5% (inactive),113,-85.9% (inactive),121,-0.469 (inactive),5.7e-05 (inactive),0.00672 (inactive),14.6% (inactive),27.1% (inactive)
Cc1ccc(NC(=O)c2cc(S(=O)(=O)N3CCC4(CC3)OCCO4)ccc2F)cc1,369,-3.3% (inactive),12.5% (inactive),102,-43.7% (inactive),108,-0.441 (inactive),3.1e-05 (inactive),0.0033 (inactive),-8.15% (inactive),-22.3% (inactive)
Cc1cc(C(=O)OCC(=O)N2c3ccccc3CC2C)c(C)o1 (stereo not drawn),733,-9.6% (inactive),3.2% (inactive),85.1,-49.5% (inactive),111,-0.425 (inactive),2.6e-05 (inactive),0.00532 (inactive),-14.2% (inactive),-2.49% (inactive)
O=c1oc2ccccc2cc1NCc1ccccc1O,644,2.1% (inactive),-25% (inactive),115,-19.5% (inactive),106,-0.594 (inactive),-1.9e-05 (inactive),0.00653 (inactive),-15.8% (inactive),-21.8% (inactive)
CSCCC(NC(=O)c1occc1C)C(=O)O (stereo not drawn),361,4% (inactive),-17.4% (inactive),108,-91.1% (inactive),149,-0.351 (inactive),-6.3e-05 (inactive),0.00359 (inactive),7.31% (inactive),21.8% (inactive)
Cc1cnc(NC(=O)CSc2nnc(COc3c(C)cccc3C)o2)s1,628,10.9% (inactive),-2.5% (inactive),103,-22.4% (inactive),121,-0.537 (inactive),-4.4e-05 (inactive),0.00686 (inactive),12.1% (inactive),39% (inactive)
CC(C)c1cc(C(=O)NCc2ccco2)no1,788,3.7% (inactive),-21.5% (inactive),104,-45.3% (inactive),106,-0.586 (inactive),-2.6e-05 (inactive),0.00624 (inactive),-22.8% (inactive),-50.6% (inactive)
COc1ccc(-n2ncc3c(N4CCC(C)CC4)ncnc32)cc1,575,-1.3% (inactive),17.5% (inactive),121,-10.8% (inactive),110,-0.572 (inactive),-5e-05 (inactive),0.00789 (inactive),9.66% (inactive),-67.2% (inactive)
Cc1ccc(CN2C(=O)CCC2C(=O)NC2CCCC2)cc1 (stereo not drawn),382,1.3% (inactive),6.6% (inactive),103,-19% (inactive),111,-0.589 (inactive),-3.4e-05 (inactive),0.00496 (inactive),12.8% (inactive),21.8% (inactive)
COc1ccc(-c2nnc(SCC(=O)c3cc(C)n(Cc4cccs4)c3C)o2)cc1,497,-13.7% (inactive),-13.1% (inactive),97.7,-129% (inactive),161,-0.559 (inactive),5.5e-05 (inactive),0.00615 (inactive),-5.7% (inactive),-11.8% (inactive)
O=C1CCCCCN1CSc1nc2ccccc2s1,686,-17.2% (inactive),-3.1% (inactive),106,7.2% (inactive),97.6,-0.433 (inactive),-0.000138 (inactive),0.00664 (inactive),18.8% (inactive),27.7% (inactive)
CCc1nnc(SCc2cn3c(C)cc(C)nc3n2)n1N,571,-13.6% (inactive),-13.3% (inactive),104,2.4% (inactive),143,-0.284 (inactive),-5.4e-06 (inactive),0.00669 (inactive),-4.74% (inactive),4.52% (inactive)
Cc1cccc2sc(NC(=O)Cn3cccc3)nc12,518,-1.1% (inactive),-6.6% (inactive),59.1,-13.1% (inactive),100,-0.603 (inactive),-2.8e-05 (inactive),0.0115 (active),-3.68% (inactive),-14% (inactive)
CC(=O)OC1c2ccccc2C(=O)N1c1ccccc1C (stereo not drawn),590,9% (inactive),-20.1% (inactive),85.9,-51.8% (inactive),115,-0.586 (inactive),-1.7e-05 (inactive),0.00543 (inactive),10.3% (inactive),22.9% (inactive)
CN(C)C(=O)Cn1c(SCC(=O)NC2CCCCC2)nc2ccccc21,685,-3.1% (inactive),-19.2% (inactive),112,-68.3% (inactive),146,-0.41 (inactive),6.1e-06 (inactive),0.00698 (inactive),5.56% (inactive),31.7% (inactive)
COc1ccc(C(c2nnnn2C2CCCC2)N2CCN(C3CCCC3)CC2)cc1OC (stereo not drawn),263,17.5% (inactive),8.8% (inactive),104,2% (inactive),88.5,-0.512 (inactive),-0.000149 (inactive),0.00468 (inactive),12.8% (inactive),18.8% (inactive)
COc1cc2c(cc1OC)C(C)N(C(=O)c1cc3n(n1)C(C(F)(F)F)CC(c1ccco1)N3)CC2 (stereo not drawn),591,9.6% (inactive),-0.8% (inactive),97.6,-22% (inactive),96.6,-0.613 (inactive),1.3e-05 (inactive),0.00369 (inactive),25.6% (inactive),19.1% (inactive)
Cc1ccc(Nc2nc(N)nc(CN3CCCCCC3)n2)cc1,350,6.8% (inactive),2.4% (inactive),96.1,69.8% (active),88.8,-0.449 (inactive),-2.5e-05 (inactive),0.00438 (inactive),8.97% (inactive),24.6% (inactive)
COc1ccc(C(=O)N(CCN2CCOCC2)CC(=O)NC2CCCC2)cc1OC,402,0.5% (inactive),-20.8% (inactive),108,-41.4% (inactive),109,-0.597 (inactive),-5.3e-05 (inactive),0.00354 (inactive),-8.79% (inactive),-6.82% (inactive)
COc1cc(NC(=O)C(C)Oc2ccccc2)c(C(=O)O)cc1OC (stereo not drawn),622,-1.5% (inactive),-0.9% (inactive),108,-23.7% (inactive),101,-0.606 (inactive),-2.5e-05 (inactive),0.00509 (inactive),19% (inactive),19.4% (inactive)
c1ccn2c(SCc3cn4ccsc4n3)nnc2c1,586,-7.3% (inactive),19.5% (inactive),90.6,-20.5% (inactive),111,-0.544 (inactive),2.4e-05 (inactive),0.00536 (inactive),-1.63% (inactive),-34.1% (inactive)
c1ccc2oc(SCc3cn4ccccc4n3)nc2c1,612,12.6% (inactive),16.1% (inactive),99.8,-30.4% (inactive),132,-0.506 (inactive),-4.1e-05 (inactive),0.00508 (inactive),-46.4% (inactive),-151% (inactive)
CCc1nn2c(N3CCOCC3)cc(C)nc2c1-c1ccc(F)cc1,716,-9.7% (inactive),-24.7% (inactive),101,-46.2% (inactive),114,-0.465 (inactive),-0.000126 (inactive),0.0049 (inactive),10.6% (inactive),18.4% (inactive)
COC(=O)C1C(=O)c2c([nH]c(C(=O)OCCOC(C)C)c2C)CC1C (stereo not drawn),304,-3.3% (inactive),-11.8% (inactive),112,-46.9% (inactive),117,-0.393 (inactive),-5.7e-05 (inactive),0.00401 (inactive),-33.4% (inactive),-43.7% (inactive)
COc1ccc(CCNc2nc(N3CCOCC3)nc(N3CCOCC3)n2)cc1OC,229,10.4% (inactive),14.9% (inactive),66.5,15.6% (inactive),91.3,-0.515 (inactive),-3.3e-05 (inactive),0.00378 (inactive),15.3% (inactive),10.3% (inactive)
CCN(CC)CCCN1C(=O)C(O)=C(C(=O)c2ccco2)C1c1ccc(C)o1 (stereo not drawn),330,22.9% (inactive),-17.3% (inactive),106,-22.2% (inactive),99.7,-0.607 (inactive),-3.7e-05 (inactive),0.00682 (inactive),8.72% (inactive),8.23% (inactive)
CC(C)CCNC(=O)C1CCN(C(=O)N(C)C)CC1,556,7% (inactive),13.3% (inactive),53.8,-28.5% (inactive),104,-0.359 (inactive),-4.6e-05 (inactive),0.00555 (inactive),8.09% (inactive),19.5% (inactive)
O=C(c1ccco1)N1CCN(C2=NS(=O)(=O)c3ccccc32)CC1,596,-18.6% (inactive),-11.3% (inactive),105,-3% (inactive),104,-0.463 (inactive),-1.3e-05 (inactive),0.00424 (inactive),4.61% (inactive),31.2% (inactive)
